The supplement of paper PMC10849652
Of roughly 8,800 targets only a part is listed; those with a hit were picked by preference. About 0.5% of all pairs of compound and target were hits.

Compound: C#Cc1cccc(Nc2ncnc3cc(OCCOC)c(OCCOC)cc23)c1 [erlotinib]
Assay: log2 fold change, soluble protein after heating vs DMSO (PISA); higher = thermal stabilisation; K562 lysate, 10 uM; active = over 0.2 and 3.5 SD of the protein, either way, in both replicates (recomputed)
Procedure, shortened: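 Thermal stability, expressed as log-two fold change relative to solvent controls, is given from duplicates. Crude K562 extract in PBS pH 7.4 with 1 mM MgCl2, at 1 mg/mL protein, was treated with 10 μM compound for 30 min and heated in aliquots for 3 min across 48°C-58°C. After pooling, adjustment to 0.5% NP-40 at 4°C and centrifugation at 21,000xg for 90 min, supernatant protein was measured by TMTpro 16plex LC-MS/MS with channel sums equalised.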

UniProt Q8IZ69, sequence (Q8IZ69 whole entry, looked up): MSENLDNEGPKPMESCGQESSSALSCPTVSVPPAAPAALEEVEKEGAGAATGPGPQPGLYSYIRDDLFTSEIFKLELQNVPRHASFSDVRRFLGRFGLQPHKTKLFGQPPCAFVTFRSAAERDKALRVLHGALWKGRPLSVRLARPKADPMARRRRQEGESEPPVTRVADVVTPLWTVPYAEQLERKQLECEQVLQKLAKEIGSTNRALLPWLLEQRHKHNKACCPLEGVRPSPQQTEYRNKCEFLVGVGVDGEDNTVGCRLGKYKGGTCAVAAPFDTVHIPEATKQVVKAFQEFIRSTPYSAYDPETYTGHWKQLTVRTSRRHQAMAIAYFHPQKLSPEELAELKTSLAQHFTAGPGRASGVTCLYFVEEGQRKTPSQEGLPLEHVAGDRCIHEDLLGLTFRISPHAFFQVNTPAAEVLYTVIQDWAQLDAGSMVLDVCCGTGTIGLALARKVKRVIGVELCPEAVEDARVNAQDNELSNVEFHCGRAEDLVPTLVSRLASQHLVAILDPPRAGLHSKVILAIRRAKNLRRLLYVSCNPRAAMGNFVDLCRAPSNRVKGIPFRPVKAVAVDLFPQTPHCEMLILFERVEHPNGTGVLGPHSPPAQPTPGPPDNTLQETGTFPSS
UniProt Q969Z0, sequence (Q969Z0 whole entry, looked up): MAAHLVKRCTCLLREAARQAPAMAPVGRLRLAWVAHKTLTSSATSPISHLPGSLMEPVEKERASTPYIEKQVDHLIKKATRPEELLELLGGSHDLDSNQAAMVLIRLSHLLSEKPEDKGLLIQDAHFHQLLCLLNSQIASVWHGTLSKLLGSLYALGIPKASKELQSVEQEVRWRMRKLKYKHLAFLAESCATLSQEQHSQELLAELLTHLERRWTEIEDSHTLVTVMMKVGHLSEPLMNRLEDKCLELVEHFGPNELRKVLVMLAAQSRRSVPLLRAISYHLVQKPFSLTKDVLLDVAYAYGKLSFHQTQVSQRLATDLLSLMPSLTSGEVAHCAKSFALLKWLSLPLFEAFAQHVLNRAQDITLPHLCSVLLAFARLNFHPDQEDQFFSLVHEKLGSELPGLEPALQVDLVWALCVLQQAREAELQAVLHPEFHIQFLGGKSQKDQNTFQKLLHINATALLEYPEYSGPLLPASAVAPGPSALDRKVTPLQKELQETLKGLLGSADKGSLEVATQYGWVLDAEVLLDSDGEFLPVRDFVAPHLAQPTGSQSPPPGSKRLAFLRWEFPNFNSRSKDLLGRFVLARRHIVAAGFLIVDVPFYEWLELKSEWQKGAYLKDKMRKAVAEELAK
UniProt Q9NUY8, sequence (Q9NUY8 whole entry, looked up): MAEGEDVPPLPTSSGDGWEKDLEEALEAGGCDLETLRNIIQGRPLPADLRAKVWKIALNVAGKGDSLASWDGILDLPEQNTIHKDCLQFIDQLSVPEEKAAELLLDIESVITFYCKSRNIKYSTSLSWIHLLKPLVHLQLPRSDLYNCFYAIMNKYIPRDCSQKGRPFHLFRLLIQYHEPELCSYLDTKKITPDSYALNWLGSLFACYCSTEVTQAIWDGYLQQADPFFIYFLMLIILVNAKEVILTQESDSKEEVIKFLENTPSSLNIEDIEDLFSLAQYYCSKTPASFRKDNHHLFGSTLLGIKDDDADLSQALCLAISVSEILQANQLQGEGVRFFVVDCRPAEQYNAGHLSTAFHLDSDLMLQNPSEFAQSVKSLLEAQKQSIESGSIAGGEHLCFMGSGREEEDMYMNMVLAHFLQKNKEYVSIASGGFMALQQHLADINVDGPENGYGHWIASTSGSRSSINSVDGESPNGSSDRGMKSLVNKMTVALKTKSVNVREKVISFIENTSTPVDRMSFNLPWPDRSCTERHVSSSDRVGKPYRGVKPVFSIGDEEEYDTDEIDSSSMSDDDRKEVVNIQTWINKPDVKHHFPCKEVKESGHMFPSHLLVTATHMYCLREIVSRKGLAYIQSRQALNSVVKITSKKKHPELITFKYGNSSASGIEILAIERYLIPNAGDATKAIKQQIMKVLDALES
UniProt Q12933, sequence (Q12933 whole entry, looked up): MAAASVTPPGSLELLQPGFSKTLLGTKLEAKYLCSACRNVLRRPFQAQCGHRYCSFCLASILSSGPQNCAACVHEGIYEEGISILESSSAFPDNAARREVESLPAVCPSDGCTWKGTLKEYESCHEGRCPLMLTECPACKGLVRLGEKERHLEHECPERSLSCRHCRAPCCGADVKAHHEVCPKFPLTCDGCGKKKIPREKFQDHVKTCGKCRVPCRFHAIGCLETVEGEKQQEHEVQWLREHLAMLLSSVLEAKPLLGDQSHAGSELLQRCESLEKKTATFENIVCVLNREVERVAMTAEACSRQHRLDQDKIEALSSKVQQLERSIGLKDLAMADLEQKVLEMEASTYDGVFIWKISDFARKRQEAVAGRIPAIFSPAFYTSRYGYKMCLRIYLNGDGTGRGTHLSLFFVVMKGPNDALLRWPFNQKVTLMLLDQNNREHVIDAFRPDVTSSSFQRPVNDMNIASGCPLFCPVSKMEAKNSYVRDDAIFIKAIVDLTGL
UniProt O95857, sequence (O95857 whole entry, looked up): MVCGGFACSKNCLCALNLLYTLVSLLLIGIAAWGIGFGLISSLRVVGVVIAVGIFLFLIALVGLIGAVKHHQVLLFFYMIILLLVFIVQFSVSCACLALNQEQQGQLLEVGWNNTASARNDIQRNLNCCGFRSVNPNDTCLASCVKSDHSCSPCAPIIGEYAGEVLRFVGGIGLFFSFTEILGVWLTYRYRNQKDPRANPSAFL
UniProt Q07157, sequence (Q07157 whole entry, looked up): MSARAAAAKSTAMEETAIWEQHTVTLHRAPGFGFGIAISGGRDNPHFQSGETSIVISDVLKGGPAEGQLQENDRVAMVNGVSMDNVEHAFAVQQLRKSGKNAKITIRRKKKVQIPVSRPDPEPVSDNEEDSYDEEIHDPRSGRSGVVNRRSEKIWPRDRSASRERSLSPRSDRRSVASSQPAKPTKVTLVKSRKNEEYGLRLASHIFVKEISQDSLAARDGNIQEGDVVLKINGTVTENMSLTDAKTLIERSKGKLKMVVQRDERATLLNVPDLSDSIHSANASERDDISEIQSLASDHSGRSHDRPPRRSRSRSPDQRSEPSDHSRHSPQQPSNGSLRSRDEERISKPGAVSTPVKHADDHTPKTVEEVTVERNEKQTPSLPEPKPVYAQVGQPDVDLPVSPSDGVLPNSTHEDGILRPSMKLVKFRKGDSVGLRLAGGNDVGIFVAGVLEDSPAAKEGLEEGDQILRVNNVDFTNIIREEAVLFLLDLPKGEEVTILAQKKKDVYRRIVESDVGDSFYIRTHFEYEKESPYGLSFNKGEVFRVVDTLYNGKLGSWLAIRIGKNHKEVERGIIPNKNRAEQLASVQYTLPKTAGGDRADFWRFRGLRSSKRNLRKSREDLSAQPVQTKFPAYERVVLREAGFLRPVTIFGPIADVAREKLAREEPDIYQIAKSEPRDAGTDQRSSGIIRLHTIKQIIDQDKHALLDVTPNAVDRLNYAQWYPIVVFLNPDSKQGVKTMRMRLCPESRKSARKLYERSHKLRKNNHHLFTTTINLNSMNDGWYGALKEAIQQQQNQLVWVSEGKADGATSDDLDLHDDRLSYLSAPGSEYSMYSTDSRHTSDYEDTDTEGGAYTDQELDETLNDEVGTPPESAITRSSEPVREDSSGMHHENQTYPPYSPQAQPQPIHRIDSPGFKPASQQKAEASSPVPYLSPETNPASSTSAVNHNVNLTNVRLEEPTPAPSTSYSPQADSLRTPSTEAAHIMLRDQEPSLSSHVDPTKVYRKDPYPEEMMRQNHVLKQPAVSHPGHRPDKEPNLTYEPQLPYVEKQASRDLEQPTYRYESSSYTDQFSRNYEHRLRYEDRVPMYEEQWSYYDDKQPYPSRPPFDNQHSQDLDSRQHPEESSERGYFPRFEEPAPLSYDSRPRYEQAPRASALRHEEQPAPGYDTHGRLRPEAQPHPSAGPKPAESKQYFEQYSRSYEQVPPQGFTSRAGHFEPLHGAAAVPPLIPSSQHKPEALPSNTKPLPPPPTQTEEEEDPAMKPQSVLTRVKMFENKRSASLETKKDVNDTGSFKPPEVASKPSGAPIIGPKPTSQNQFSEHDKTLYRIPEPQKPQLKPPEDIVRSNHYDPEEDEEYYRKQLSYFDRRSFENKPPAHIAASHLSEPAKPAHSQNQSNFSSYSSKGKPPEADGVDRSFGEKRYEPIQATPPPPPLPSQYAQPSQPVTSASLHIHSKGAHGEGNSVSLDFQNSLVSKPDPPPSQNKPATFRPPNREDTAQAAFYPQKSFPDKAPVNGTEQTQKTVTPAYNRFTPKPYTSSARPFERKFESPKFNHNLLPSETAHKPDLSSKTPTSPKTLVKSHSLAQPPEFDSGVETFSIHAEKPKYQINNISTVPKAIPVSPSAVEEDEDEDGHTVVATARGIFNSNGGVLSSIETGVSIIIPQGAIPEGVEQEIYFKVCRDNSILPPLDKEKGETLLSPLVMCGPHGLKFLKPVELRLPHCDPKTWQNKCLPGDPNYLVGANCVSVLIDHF
UniProt Q6NXR4, sequence (Q6NXR4 whole entry, looked up): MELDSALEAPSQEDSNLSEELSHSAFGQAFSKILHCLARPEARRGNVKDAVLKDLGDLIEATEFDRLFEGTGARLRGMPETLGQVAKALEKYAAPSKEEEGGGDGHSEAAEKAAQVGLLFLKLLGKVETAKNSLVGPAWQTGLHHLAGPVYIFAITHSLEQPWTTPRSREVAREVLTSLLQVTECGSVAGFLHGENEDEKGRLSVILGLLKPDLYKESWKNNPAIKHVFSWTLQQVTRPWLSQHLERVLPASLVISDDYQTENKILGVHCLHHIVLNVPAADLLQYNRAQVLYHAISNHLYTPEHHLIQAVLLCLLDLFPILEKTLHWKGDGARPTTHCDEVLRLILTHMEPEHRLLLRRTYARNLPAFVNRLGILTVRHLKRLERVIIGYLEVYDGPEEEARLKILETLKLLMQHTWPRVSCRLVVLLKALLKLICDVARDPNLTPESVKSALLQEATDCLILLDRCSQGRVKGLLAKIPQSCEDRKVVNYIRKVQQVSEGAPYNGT
UniProt Q9P0S9, sequence (Q9P0S9 whole entry, looked up): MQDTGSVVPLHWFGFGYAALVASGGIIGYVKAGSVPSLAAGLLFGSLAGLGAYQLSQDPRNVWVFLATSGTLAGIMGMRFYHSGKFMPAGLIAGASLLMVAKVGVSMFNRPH

log2 fold change, inactive:
TOR3A (UniProt Q9H497) 0
TRAF2 isoform 2 (UniProt Q12933) 0.026
TBRG4 (UniProt Q969Z0) 0.033
TBL3 (UniProt Q12788) 0.082
UBE3B (UniProt Q7Z3V4) -0.14
TRA2A (UniProt Q13595) -0.164
TJP1 isoform 2 (UniProt Q07157) -0.002
TPM4 isoform 2 (UniProt P67936) -0.06
TUBGCP3 (UniProt Q96CW5) -0.035
TGOLN2 isoform 7 (UniProt O43493) -0.108
TSPAN13 (UniProt O95857) 0.002
TIMELESS (UniProt Q9UNS1) 0.023
TRMT2A (UniProt Q8IZ69) -0.042
TTC12 isoform 2 (UniProt Q9H892) 0.066
TMPO (UniProt P42167) -0.016
TBK1 (UniProt Q9UHD2) -0.005
TGFBRAP1 (UniProt Q8WUH2) 0.015
TMEM14C (UniProt Q9P0S9) 0.027
TMEM164 (UniProt Q5U3C3) 0.067
TPM3 (UniProt P06753) -0.022
TTI2 (UniProt Q6NXR4) -0.003
TBC1D23 (UniProt Q9NUY8) 0.003
